# Source: PubChem BioAssay
# NadD inh = inhibitors of S. aureus NadD, primary screen, biochemical, colorimetric, uHTS; Nicotinate-nucleotide adenylyltransferase NadD (Staphylococcus aureus N315); purified NadD enzyme, colorimetric absorbance read-out; inhibition, % at 20 µM; actives 0.78% (n = 360,000); in the data active means inhibition above about 26%
# MPTP block = mitochondrial permeability transition pore inhibitors, primary screen, biochemical, isolated mouse mitochondria, absorbance; inhibition, % at 10 µM; Ca2+ swelling absorbance, 30 min; AID 602449, 2012; actives 1.4% (n = 360,000);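 active means inhibition of 50% or more, scaled per plate between neutral and stimulator controls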;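 further: 0% = DMSO wells given calcium and 100% = 1 mM EGTA wells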
# aDG glyco up = activators of alpha-DG glycosylation, primary screen, uHTS, Pro5-aDG cells, AlphaScreen | actives 0.22% (n = 360,000) | activation, % at 10 µM | alpha-DG glycosylation AlphaScreen (IIH6); 0% Pro5, 100% B10-LARGE cell signal;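 active means activation of at least 8% versus controls, or a plate z-score of at least 8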;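 further: Pro5 are CHO cells carrying HIG-tagged alpha-DG that lacks glycosylation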
# TAG inh = inhibitors of triacylglycerol accumulation, primary screen, cell-based, uHTS, fluorescence, H9c2; H9c2 cells, Nile Red lipid (TAG) fluorescence; cells loaded with 200 µM oleic acid; inhibition, % at 12.5 µM; actives 0.66% (n = 230,000); AID 651582, 2012;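 active means pattern-corrected inhibition of lipid staining of at least 50% with the nuclear-stain viability signal not falling by more than 50%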;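 further: 0% = DMSO wells and 100% = triacsin C control wells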
# MPTP counter = fluorescence retest of MPTP screen hits in isolated mitochondria, single concentration; membrane potential, Rhodamine 123 fluorescence; inhibition, % at 10 µM; shares compounds with MPTP block; actives 78% (n = 5,000); AID 624504, 2012; in the data active means inhibition above about 22%;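 further: 0% = DMSO vehicle and 100% = positive control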
# MPTP abs DR = mitochondrial permeability transition pore inhibitors, dose response, biochemical, absorbance, uHTS hits; IC50, µM; isolated mitochondria swelling; AID 651561, 2012; actives 58% (n = 780); shares compounds with MPTP block; in the data active means IC50 below about 20 µM
# MPTP cs DR = fluorescent counter-screen in isolated mitochondria, dose response, counter-screen for MPTP inhibitor project, biochemical, fluorescence, uHTS hits; shares compounds with MPTP block; isolated mitochondria counterscreen, fluorescence read-out; IC50, µM; actives 49% (n = 780); AID 651564, 2012; in the data active means IC50 below about 80 µM
# * marks the source's active call; other numbers are inactive results; i = inactive; / = no result given; ! = repeats disagree. Compounds with a hit are over-represented: about 2.7% of the library has one in this group of screens.
SMILES,NadD inh,MPTP block,aDG glyco up,TAG inh,MPTP counter,others
CCCOc1ccc(Cn2cnc3ccccc32)cc1,-1,89*,4,/,77*,
CC1=NN(c2ccc([N+](=O)[O-])cc2)C(=O)/C1=C\N(C)C,0,99*,0,/,13,
CC(NC(=O)Nc1ccc(Br)cc1)C(C)(C)C (configuration not stated),-8,78*,0,/,93*,
Cc1ccc(S(=O)(=O)Nc2ccc(N=Nc3ccc(O)cc3)cc2)cc1,-5,56*,0,5,43*,
O=C(Nc1cccc(F)c1)c1c(F)c(F)c(F)c(F)c1F,9,65*,2,29,81*,
COC(=O)c1ccccc1COc1cccn2c(N(C)CC3CC3)c(C)nc12,0,67*,1,116,97*,
Cc1nn(C)cc1CN(C)Cc1ccc(OCC(O)CN2CCCCC2)cc1 (configuration not stated),-3,2,0,2,/,
COc1ccc(C(C[N+](=O)[O-])c2c(C)[nH]n(-c3ccccc3)c2=O)cc1 (configuration not stated),-1,-1,0,/,/,
Cc1cc(CN2CCCC(C(=O)Nc3cccc(-n4cccn4)c3)C2)cc(C)c1O (configuration not stated),-7,70*,0,/,85*,
CCCCCCCC1CC(CSC(=N)N)OC1=O (configuration not stated),-10,97*,1,-11,-5,MPTP abs DR=6.3*;MPTP cs DR=52*
CCCCCCN[C@H]1CCC2C3CC=C4C[C@@H](O)CC[C@]4(C)C3CC[C@@]21C (some centres not stated),-6,25,2,-4,/,
CC(C)(C)C(=O)NC(NC(=O)C(C)(C)C)c1ccc([N+](=O)[O-])cc1,-4,2,0,/,/,
COc1ccccc1C(=O)Nc1ccnn1C1CCN(Cc2ccc3nonc3c2)CC1,-6,-1,0,/,/,
CSc1nc(N)c2c(n1)N(C)C=NS2(=O)=O,-2,-2,0,11,/,
CCN1/C(=C/C(C)=C/c2sc3ccccc3[n+]2CC)Sc2ccccc21,3,199*,0,104,68*,
C[C@H](CO)N1C[C@H](C)[C@@H](CN(C)S(=O)(=O)c2ccc(-c3ccccc3)cc2)OCc2cn(nn2)CCCC1=O,2,-1,0,4,/,
O=C(Nc1ccc([N+](=O)[O-])cc1)Nc1ccc(N2CCOCC2)c2nonc12,10,96*,0,-33,58*,
CC(C)(C)N(NC(=O)Nc1ccc(Cl)c(Cl)c1)C(=O)c1ccccc1,-11,104*,0,5,97*,
O=C(Nc1cccc(F)c1)Nc1ccc2c(c1)CCC2,0,67*,0,-2,92*,
CN(C(=O)c1ccc(NC(=O)C2CCCN(C(=O)OC(C)(C)C)C2)cc1)C1CCCC1 (configuration not stated),0,0,0,16,/,
Cc1cccc(N2N=C(C(=O)O)CCC2=O)c1,-1,1,0,/,/,
CCN(CC)CCn1c2c(c(SCC(=O)Nc3ccc(C)c(F)c3)nc1=O)CCC2,-6,0,0,12,/,
COc1ccc(C(C(=O)NC2CCCC2)N(C(=O)c2snc(-c3ccc(F)cc3)c2N)c2ccccc2)cc1 (configuration not stated),17,-1,0,/,/,
CCOc1ccccc1NC(=O)N1CCc2ccccc2C1,-4,4,0,-11,/,
CCCn1cnnc1CNC(=O)C1CCC(=O)N(CCc2ccc(OC)cc2)C1 (configuration not stated),-15,0,0,/,/,
SMILES,NadD inh,MPTP block,aDG glyco up,TAG inh,MPTP counter,others
COc1ccccc1C#Cc1ccc2c(=O)c3ccccc3n(C)c2c1,1,0,0,11,/,
CCOC(=O)c1c(C)[nH]c(C(=O)N/N=C\c2ccccc2Cl)c1C,1,92*,0,-16,88*,
O=C(Nc1ccc(N2CCCC2)cc1)c1ccc(Cl)cc1Cl,12,0,0,/,/,
COC(=O)CCCC1=CC2=CC(=O)C(C)(OC(=O)c3cccs3)C(=O)C2=CN1c1ccccc1 (configuration not stated),5,2,0,9,/,
O=[N+]([O-])c1ccc(Nc2c3ccccc3nc3ccccc23)cc1,4,80*,0,-5,77*,
O=C(Nc1ccc2c(c1)OCO2)Nc1ccc(Cl)cc1Cl,10,83*,0,0,94*,
FC(F)(F)c1cccc(CNC(=S)Nc2ccccc2)c1,2,82*,0,5,95*,
COc1ccc(Nc2ncnc3sccc23)cc1OC,-1,0,0,/,/,
COc1cc(OC)cc(-c2c(C#Cc3ccsc3)c3cc(-c4ccc(OC)c(OC)c4)ccc3n2C)c1,15,0,0,2,/,
Oc1ccc(C[C@@H]2CNCCN2CCc2cc(C(F)(F)F)cc(C(F)(F)F)c2)cc1,-4,94*,1,/,-24,MPTP abs DR=4.3*;MPTP cs DR=>80
COc1cc(NC(=O)COc2cc(O)c3c(c2)OC(C)(C)CC3=O)cc(OC)c1OC,1,99*,3,/,98*,
CCN(CC)C(=O)[C@H]1CC(CC(=O)NCc2cccc(C(F)(F)F)c2)C(=O)N2CCc3c([nH]c4ccccc34)[C@]12C (some centres not stated),4,61*,0,32,-1,MPTP abs DR=>100;MPTP cs DR=63*
O=C(Nc1cccc([N+](=O)[O-])c1)Nc1cccs1,6,89*,2,-28,85*,
CSc1nc(N)c(C#N)c(-c2ccc(Cl)cc2)c1C#N,-8,4,0,7,/,
CC(O)CNCCCOc1cccc(Oc2ccccc2)c1 (configuration not stated),-11,60*,1,19,-7,MPTP abs DR=13*;MPTP cs DR=>80
C[C@H]1C[C@H]2[C@@H]3CCC4=CC(=O)C=C[C@]4(C)[C@@]3(F)[C@@H](O)C[C@]2(C)[C@@]1(O)C(=O)CO,-5,/,0,19,/,
CN1CCc2nc3ccccc3c(C(=O)OCC(=O)N(CCC#N)c3ccccc3)c2C1,2,-1,0,7,/,
c1ccc2c(c1)ncn2CCCCOc1ccc2c(c1)CCC2,-2,88*,2,-97,96*,
CSc1ccccc1NC(=O)C1(C)CCN1C(=O)Cc1ccc(-c2ccccc2)cc1 (configuration not stated),0,0,0,6,/,
Cc1ccc(-c2ccc(C(=O)Nc3ccccc3)o2)c2ccccc12,10,2,0,-13,/,
CCCC(=O)NC(Nc1cc(C(F)(F)F)ccc1Cl)C(Cl)(Cl)Cl (configuration not stated),-4,90*,0,29,93*,
COc1ccc(-c2cnnc(N/N=C/c3ccc(C)o3)n2)cc1,7,0,0,/,/,
